Assay [1] is described as follows: resazurin metabolic signal in HepG2 cells – cell-based, resazurin fluorescence, 24 h, PK04 Diversity Set, profiling panel (AID 1172). Further: test concentration not given here. The conditions noted are these: HepG2 viability, higher = more signal. On the technique in general: The colour change of resazurin is a common sign of viable cells or microbes.
The nature of assay [2]: budding yeast growth changes without added modifier – OD600, strain BY4716, 24 h, basal condition, primary screen (AID 1173). To be noted: S. cerevisiae BY4716 growth, OD600, 24 h; higher = more signal, called active from +8 up or from −8 down.
Assay [3] can be described thus: viability profiling in MM1S myeloma cells – cell-based, resazurin fluorescence, basal, 24 h, PK04 Diversity Set, profiling panel (AID 1174).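 Further: MM1S multiple myeloma cell line; test concentration not given here.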 The conditions noted are these: higher = more signal, called active from +8 up or from −8 down.
For assay [4], the target named is Dihydroorotate dehydrogenase (quinone), mitochondrial (Plasmodium falciparum (isolate 3D7)) (UniProt Q08210). Briefly: inhibition of P. falciparum DHODH – biochemical, C-terminal His tag, absorbance 600 nm, primary screen (AID 1175).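 Further: recombinant parasite enzyme with a five histidine tag at its C terminus; test concentration not given here.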 The conditions noted are these: PfDHODH enzyme, DCIP absorbance 600 nm; higher = more signal, called active from +8 up or from −8 down.
Sequence of Dihydroorotate dehydrogenase (quinone), mitochondrial (Plasmodium falciparum (isolate 3D7)) (Q08210 whole entry, looked up): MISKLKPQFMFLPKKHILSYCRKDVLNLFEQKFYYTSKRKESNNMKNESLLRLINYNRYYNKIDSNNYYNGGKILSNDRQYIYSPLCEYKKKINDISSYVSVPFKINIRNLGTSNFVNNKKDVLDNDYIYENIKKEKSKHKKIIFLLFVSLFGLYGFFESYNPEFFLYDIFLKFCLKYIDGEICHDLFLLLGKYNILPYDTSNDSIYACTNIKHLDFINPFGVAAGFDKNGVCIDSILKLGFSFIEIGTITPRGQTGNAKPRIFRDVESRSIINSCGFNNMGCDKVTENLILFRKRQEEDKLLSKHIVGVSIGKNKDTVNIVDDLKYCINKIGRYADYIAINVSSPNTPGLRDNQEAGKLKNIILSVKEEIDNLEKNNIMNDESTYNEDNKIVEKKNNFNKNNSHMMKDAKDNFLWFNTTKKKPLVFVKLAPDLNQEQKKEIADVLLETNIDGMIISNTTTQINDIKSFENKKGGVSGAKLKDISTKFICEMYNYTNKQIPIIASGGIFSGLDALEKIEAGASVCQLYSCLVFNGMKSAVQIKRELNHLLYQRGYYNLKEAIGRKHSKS

Assay [5] is described as follows: inhibition of PAO1 biofilm formation – strain PAO1, LB-PBS medium, absorbance 600 nm, primary screen (AID 1176). Further: test concentration not given here. To be noted: P. aeruginosa PAO1 growth/biofilm, A600, 12 h; higher = more signal.
A short description of assay [6]: growth modulation of vineyard yeast isolate – strain RM11-1a, OD600, basal, 24 h, primary screen (AID 1177).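 Further: cultures grown under basal conditions with no added stressor; test concentration not given here.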 To be noted: S. cerevisiae RM11-1a growth, OD600, 24 h; higher = more signal, called active from +8 up or from −8 down.
A short description of assay [7]: growth of efflux-deficient E. coli DRC39 – strain DRC39, OD650, 24 h, E. coli filamentation inducers, primary screen (AID 1178).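 Further: growth measured as culture turbidity by optical density at 650 nm; test concentration not given here.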 To be noted: E. coli DRC39 acrAB, higher = more signal, called active from +8 up or from −8 down.
Assay [8] can be described thus: growth of efflux-deficient E. coli DRC39 – strain DRC39, OD650, 48 h, E. coli filamentation inducers, primary screen (AID 1179).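 Further: screen aims at cell division blockers that make cells filament.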 The conditions noted are these: E. coli DRC39 delta-acrAB growth, higher = more signal, called active from +8 up or from −8 down.
Assay [9] is described as follows: viability profiling in RPMI8226 myeloma cells – cell-based, resazurin fluorescence, basal, 24 h, PK04 Diversity Set, profiling panel (AID 1180).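 Further: RPMI8826 multiple myeloma cell line at 5000 cells per well; test concentration not given here.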 To be noted: higher = more signal.
In assay [10] the target is E3 ubiquitin-protein ligase XIAP (Homo sapiens) (UniProt P98170). Briefly: small molecules binding XIAP protein – biophysical, small-molecule microarray, fluorescence 635 nm, primary screen (AID 1181).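 Further: score merges 667 nm emission and signal to noise over triplicate slides.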 The conditions noted are these: higher = more signal.
Sequence of E3 ubiquitin-protein ligase XIAP (Homo sapiens) (P98170 whole entry, looked up): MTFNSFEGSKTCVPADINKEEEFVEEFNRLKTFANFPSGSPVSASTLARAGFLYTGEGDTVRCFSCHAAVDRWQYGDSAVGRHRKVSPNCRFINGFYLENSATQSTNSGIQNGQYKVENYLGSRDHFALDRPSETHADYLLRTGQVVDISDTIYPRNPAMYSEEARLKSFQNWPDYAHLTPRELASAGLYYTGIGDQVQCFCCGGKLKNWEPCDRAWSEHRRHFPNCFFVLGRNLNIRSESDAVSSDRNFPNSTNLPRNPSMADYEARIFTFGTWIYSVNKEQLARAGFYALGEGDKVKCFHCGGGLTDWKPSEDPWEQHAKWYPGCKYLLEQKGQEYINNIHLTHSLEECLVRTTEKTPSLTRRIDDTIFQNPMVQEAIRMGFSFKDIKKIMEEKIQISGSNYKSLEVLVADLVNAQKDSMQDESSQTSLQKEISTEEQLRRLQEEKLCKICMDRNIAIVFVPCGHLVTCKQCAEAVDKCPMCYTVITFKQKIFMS

The results in this text go back to PubChem BioAssay.

Activity calls are given as the source filed them. Unless noted, how the calls were made is not given here.

In the case of `CCCCc1nc2c(c3c1C[C@H](C)OC3)CN(CCC(C)C)CC2`, the z-score in assay [1] was -0.165; in assay [2], -2.07 (inactive); in [3], 0.431 (inactive); in assay [5], 0.332 (inactive); in assay [6] it was -0.674 (inactive); in [7], 0.56 (inactive). Moreover, the z-score in assay [8] is -0.104 (inactive); in [9], 1.2. Further, the composite z-score was -0.847 (inactive) in [4] and 0.0133 in assay [10].
On to `CCOC(=O)C[C@H]1[C@H](OC(=O)c2cc3ccccc3oc2=O)[C@@H](NC(=O)c2ccc3ccccc3n2)c2cc(OCCCO)ccc2N1C(=O)c1ccccc1`, for which the z-score in assay [1] is -0.983; in [2], -2.08 (inactive); in [3] it was -0.668 (inactive); in [5], -0.754 (inactive); in assay [6], -0.0333 (inactive); in assay [7], -0.341 (inactive). Besides, the z-score in assay [8] is -0.753 (inactive); in assay [9], -0.599. Also, the composite z-score in assay [4] was -1.97 (inactive); in assay [10], 0.217.
Take `O=C1C[C@@H](O)[C@@H](O)[C@@H]2[C@@H]3C(=O)N(c4ccc(F)cc4F)C(=O)[C@@H]3CC[C@@H]12`: the z-score in assay [1] was 0.685; in [2], 0.461 (inactive); in assay [3], 0.491 (inactive); in assay [5] it was -0.626 (inactive); in [6] it was -0.584 (inactive); in [7], -0.385 (inactive). Also, the values for the z-score in assay [8] and in assay [9] were -0.302 (inactive) and 0.481, respectively. In addition, the composite z-score in assay [4] is 0.374 (inactive); in [10], -0.0735.
In the case of `CCOC(=O)NN=C1C[C@@H](O)[C@@H](O)[C@@H]2[C@@H]3C(=O)N(C4CCCCC4)C(=O)[C@@H]3CC[C@H]12`, the z-score in assay [1] is -0.912; in assay [2] it was 0.486 (inactive); in assay [3] it was -0.74 (inactive); in assay [5], -0.0941 (inactive); in [6], 0.0422 (inactive); in [7] it was -0.43 (inactive). In addition, the z-score in assay [8] is -0.358 (inactive); in [9], -0.927. Further, the composite z-score was 0.406 (inactive) in assay [4] and -0.0246 in assay [10].
For the compound `O=C(CS)NCCCCCNC(=O)[C@@H]1C[C@@H]2C(=O)N[C@@H](Cc3ccccc3)C(=O)N2[C@@H]1c1ccc(O)cc1`, the z-score is -0.204 in assay [1]; -0.391 (inactive) in assay [2]; 0.0755 (inactive) in assay [3]; -0.0338 (inactive) in assay [5]; 0.349 (inactive) in assay [6]; 0.411 (inactive) in assay [7]. The z-score in assay [8] is 0.904 (inactive); in assay [9], 0.252. Besides, the composite z-score in [4] was 0.0126 (inactive); in assay [10] it was -0.0282.
As to `COC(=O)C1(C)C=C2C(=C(c3ccccc3)C(=O)C2C)CN1` (stereo not given), the z-score in assay [1] is -1.44; in [2], 0.558 (inactive); in assay [3], -1.71 (inactive); in [5] it was 1.38 (inactive); in assay [6], 0.376 (inactive); in assay [7], -0.632 (inactive). Further, the z-score in [8] is -0.348 (inactive); in assay [9], -2.05. In addition, the composite z-score in assay [4] is -0.784 (inactive); in [10], 0.359.
Regarding `CCOC(=O)[C@H](Cc1ccccc1)NC(=O)CCC1CC(OC(=O)NCc2ccc3c(c2)OCO3)CC2(CCCC(COC(=O)NCC3CCCCC3)O2)O1` (stereo not given in full), the z-score in assay [1] was 1.19; in assay [2], -0.653 (inactive); in [3], 0.625 (inactive); in assay [5], -0.695 (inactive); in [6], 0.104 (inactive); in assay [7], 0.0066 (inactive). The z-score in [8] is 0.216 (inactive); in [9] it was 0.419. In addition, the composite z-score in assay [4] was -0.0475 (inactive); in assay [10], 0.257.
Consider `CCCNC(=O)OC[C@H]1O[C@H](CCON=CC[C@@H]2C=C[C@H](OC(C)=O)[C@@H](COC(C)=O)O2)C=C[C@@H]1Oc1ccc(OC)cc1`, for which the z-score in assay [1] was 0.261; in assay [2], 1.4 (inactive); in assay [3] it was -0.387 (inactive); in assay [5], 0.0282 (inactive); in assay [6] it was 0.394 (inactive); in assay [7], 0.426 (inactive). In addition, the z-score was -0.371 (inactive) in assay [8] and 0.477 in [9]. Moreover, the composite z-score in [4] was -0.584 (inactive); in assay [10], -0.128.
For the compound `CC(C)OC(=O)C=C1C[C@@H](c2ccc(C#N)cc2)O[C@@H](c2ccc(C#N)cc2)O1`, the z-score was -0.389 in assay [1]; -0.709 (inactive) in [2]; -0.793 (inactive) in assay [3]; -0.281 (inactive) in [5]; 0.146 (inactive) in assay [6]; -0.667 (inactive) in assay [7]. Moreover, the z-score was -0.182 (inactive) in assay [8] and -0.312 in [9]. Moreover, the composite z-score in [4] is 0.382 (inactive); in [10], -0.0994.
Turning to `C=CCC(OC(C)=O)[C@@H]1[C@@H](N(Cc2cc3ccccc3o2)C(=O)Cc2ccc(F)cc2)c2cc(OCCCO)ccc2N1C(=O)Cc1ccc(OC)cc1` (stereo not given in full), the z-score in assay [1] is 0.217; in assay [2] it was -0.449 (inactive); in assay [3], 0.301 (inactive); in [5], 0.632 (inactive); in assay [6] it was -0.711 (inactive); in assay [7] it was -0.201 (inactive). In addition, the z-score was -0.416 (inactive) in assay [8] and -0.115 in [9]. Further, the composite z-score in [4] is -1.66 (inactive); in assay [10], 0.0769.
For `Cc1ccc(S[C@]2(C(=O)NCC(F)(F)F)CC(=O)N(Cc3ccccc3Cl)[C@@H]2c2ccc(CO)cc2I)cc1`, the z-score in assay [1] was 0.305; in assay [2] it was -3.36 (inactive); in assay [3], -3.29 (inactive); in assay [5], 0.0214 (inactive); in assay [6], -0.54 (inactive); in [7], 0.357 (inactive). Moreover, the z-score is 0.465 (inactive) in [8] and -2.02 in [9]. In addition, the figures for the composite z-score in assay [4] and in assay [10] were -0.148 (inactive) and 0.0256, respectively.
